High-throughput results (PubChem BioAssay)
NCOA1 inh: inhibits human SRC1 coactivator. HEK293 GAL4-SRC1 luciferase reporter, luminescence. inhibition, % at 3.6 µM. 0.12% of 360,000 active. AID 588354;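 active = inhibition above the campaign mean plus 3 SD, with each screening campaign given its own cutoff, cut at about 60% in these data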;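 also: 0% = DMSO treated cells and 100% = gossypol at 36 µM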
NCOA3 inh: inhibits human SRC3 coactivator. 0.17% of 360,000 active. inhibition, % at 3.6 µM. Q9Y6Q9. AID 588352. HEK293 GAL4-SRC3 luciferase reporter, luminescence;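 active = inhibition above a per-campaign cutoff, the mean of all compounds plus 3 SD, cut at about 60% in these data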;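 also: 0% = DMSO-treated cells and 100% = gossypol-treated cells at 36 µM; higher means less SRC3-driven luciferase light from the GAL4 reporter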
SRC2 inh: human SRC2 (NCOA2) inhibition; Q15596; HEK293 GAL4-SRC2 luciferase reporter, luminescence; inhibition, % at 9 µM; 0.17% of 370,000 active;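 active = inhibition above the mean inhibition of all tested compounds plus 3 SD, set per campaign, cut at about 52% in these data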;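 also: 0% = DMSO treated cells and 100% = cells given Gossypol at 36 µM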
Shn3 inh set2: inhibitors of Schnurri-3 3'UTR reporter in osteoblasts. AID 588674. Clone20 osteoblast Shn3 3'UTR firefly luciferase, 24 h. 0.52% of 360,000 active. inhibition, % at 12.5 µM;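 active = mean inhibition of at least 75% with every replicate also reaching 75%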;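 also: 0% = median of neutral control wells and 100% = pilot-screen positive control compound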
LMP1 NFkB inh: inhibitors of Epstein-Barr LMP1-induced NF-kappaB reporter | LMP1-induced NF-kappaB luciferase reporter cells, luminescence | inhibition, % at 12.5 µM | 0.69% of 350,000 active; in the data active = inhibition above about 41%;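 also: 0% = neutral control wells and 100% = reference inhibitor control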
NR5A2 inv ag: suppresses constitutive activity of human LRH-1; O00482; HEK293T StAR-luciferase reporter, LRH-1 transfected, 24 h; inhibition, % at 3.6 µM; 0.13% of 360,000 active;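 active = inhibition above the mean inhibition of all tested compounds plus 3 SD, cut at about 73% in these data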;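 also: 0% = DMSO wells and 100% = reporter-only cells lacking LRH-1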
Target sequence (O00482 whole entry, looked up): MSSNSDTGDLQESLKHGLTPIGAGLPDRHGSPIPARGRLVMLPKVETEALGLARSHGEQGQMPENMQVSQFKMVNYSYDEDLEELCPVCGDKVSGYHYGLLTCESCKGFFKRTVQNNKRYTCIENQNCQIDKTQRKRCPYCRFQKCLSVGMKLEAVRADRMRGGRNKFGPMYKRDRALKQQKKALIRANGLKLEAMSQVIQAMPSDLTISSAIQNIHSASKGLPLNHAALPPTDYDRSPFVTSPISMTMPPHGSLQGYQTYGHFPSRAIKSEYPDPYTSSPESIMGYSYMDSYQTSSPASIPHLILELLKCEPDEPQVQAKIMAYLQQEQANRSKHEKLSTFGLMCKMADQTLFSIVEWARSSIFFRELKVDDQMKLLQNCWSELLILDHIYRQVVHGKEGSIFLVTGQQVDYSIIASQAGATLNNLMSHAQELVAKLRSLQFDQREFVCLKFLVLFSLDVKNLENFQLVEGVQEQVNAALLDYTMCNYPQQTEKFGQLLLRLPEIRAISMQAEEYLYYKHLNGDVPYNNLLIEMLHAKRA
* marks the source's active call; other numbers are inactive results; . = not tested or not shown. Rows were chosen to be rich in hits. Some 1.2% of all compounds tested hit in one or more screens of this group.

SMILES | NCOA1 inh | NCOA3 inh | SRC2 inh | Shn3 inh set2 | LMP1 NFkB inh | NR5A2 inv ag
CC(C)c1ccc(NC(=O)Nc2nc(C(N)C3CCCCC3)cs2)cc1 (stereo unspecified) | 6 | 3 | -1 | 97* | . | -5
C=C1C(=O)OC2CC1C(O)CC(C)=CCCC(C)=CC(O)CC2C (stereo unspecified) | 30 | 59 | 52 | 96* | -3 | -3
O=C(OCc1cn(Cc2cccc(F)c2)nn1)N1CCCCC1 | . | . | 22 | . | . | .
COc1ccc(-n2c(SCc3nc4ccccc4[nH]3)nc3ccccc3c2=O)cc1 | . | . | 14 | . | . | .
O=C1NC(c2ccccc2)=C(c2ccccc2)C1=O | -15 | -5 | -1 | 9 | -7 | 14
CC(=O)Nc1ccc(N2C(=O)c3cccc4c(O)ccc(c34)C2=O)cc1 | -10 | -16 | -8 | 13 | 17 | -28
O=C(CCNc1cccc(F)c1)c1cc2ccccc2o1 | 3 | 7 | -23 | -7 | 46* | 4
Cc1cc(SCC(=O)N/N=C/c2ccc(O)cc2O)nc2ccccc12 | 22 | 12 | 20 | 92* | 31 | 2
Cc1cc(C(=O)NC2CCCc3c2cnn3-c2ccc(C)c(C)c2)n(C)n1 (stereo unspecified) | 8 | 42 | -9 | 88* | 32 | 51
CCN(CC)S(=O)(=O)c1ccc(NC(=O)Nc2cccc(C(F)(F)F)c2)cc1 | 9 | 25 | 49 | 96* | 27 | 19
O=C(Nc1nc2cc3c(cc2s1)OCO3)C1=COCCO1 | 9 | 19 | 44 | 73 | 73* | -65
O=C(/C=C/c1ccc(O)cc1)c1ccc(NC2=C(N3CCCCC3)C(=O)c3ccccc3C2=O)cc1 | 26 | 42 | 2 | -15 | 43* | 76*
CCS(=O)(=O)c1nnnn1-c1ccccc1S(C)(=O)=O | 7 | 5 | 16 | -36 | 51* | 16
CNc1nc(-c2ccc3c(c2)CCN3C(=O)CC(C)(C)C)c(C)s1 | -24 | -8 | -34 | 8 | -15 | -41
CCCN(CC)c1ncnc2[nH]ncc12 | 65* | 65* | 55* | -17 | 43* | 41
COC(=O)[C@]12C[C@H](CC(=O)NCc3ccc(OC)c(OC)c3)C(=O)N(Cc3cccc4ccccc34)C1=C[C@H](C(C)(C)C)O[C@@H]2C | . | . | 10 | . | . | .
COc1ccc(Cl)c(Cn2c(NCc3ccco3)nc3c2c(=O)n(C)c(=O)n3C)c1 | 1 | -1 | -23 | 68 | 56* | -8
Cc1cc(C(=O)N/N=C/c2sc(N3CCOCC3)nc2-c2ccccc2)c(C)o1 | 0 | -3 | -12 | -12 | 41* | 10
O=C(c1ccc(CS(=O)Cc2ccccc2Cl)o1)N1CCN(c2cccc(Cl)c2)CC1 (stereo unspecified) | -5 | -12 | -32 | 17 | 70* | 6
NS(=O)(=O)c1ccc(CCNCc2cc(Br)ccc2OCc2ccccc2F)cc1 | -12 | 18 | 0 | 86* | 4 | -1
O=C(c1ccc([N+](=O)[O-])cc1)N1CCN(Cc2ccccc2)CC1 | -4 | 12 | 2 | 4 | 59* | 16
Cc1ccccc1C(=O)N1CCC(Oc2cccnc2)CC1 | . | . | 4 | . | . | .
NC(=O)c1ncn([C@@H]2O[C@H](C(=O)N[C@H](Cc3ccccc3)C(=O)N3CCN(CC(=O)Nc4ccccn4)CC3)[C@@H](O)[C@H]2O)n1 | . | . | 19 | . | . | .
S=C1SCN(Cc2ccccc2)CN1Cc1ccco1 | -4 | -17 | 13 | -10 | 42* | -26
CC(=O)O[C@H]1CC[C@@]2(C)C(=CC[C@H]3[C@@H]4CC[C@H](C(C)=O)[C@@]4(C)CC[C@@H]32)C1 | 8 | -3 | -6 | 87* | 54* | -18
SMILES | NCOA1 inh | NCOA3 inh | SRC2 inh | Shn3 inh set2 | LMP1 NFkB inh | NR5A2 inv ag
O=C(/C=C/c1ccc(N2CCC(c3ccccc3)=N2)cc1)c1ccccc1 | . | . | -26 | . | . | .
O=C(CC1C=CCC1)OCCN1CCN(C2CN(Cc3cn(Cc4ccccc4Cl)nn3)S(=O)(=O)C2)CC1 (stereo unspecified) | . | . | 1 | . | . | .
CCOC(=O)N1C(=O)C[C@](Sc2ccc(OC)cc2)(C(=O)N2CCN(c3ncccn3)CC2)[C@H]1c1ccc(OC)cc1 | . | . | 7 | . | . | .
N#Cc1c([N+](=O)[O-])cc([N+](=O)[O-])cc1S(=O)(=O)Cc1ccccc1 | -8 | -23 | 61* | 95* | 28 | 32
CCn1c(NC(=O)c2ccc(C)cc2)c2ccccc2nc1=O | -3 | 8 | 7 | -6 | 79* | 5
COc1ccc2cc3c(N)nn(C(=O)c4ccccc4Cl)c3nc2c1 | 74* | 60 | 39 | 8 | 80* | 50
